# KCNQ2 block: rat KCNQ2 potassium channel inhibitors, primary screen, cell-based, CHO-K1, FluxOR thallium flux, B-score; 20 min; stronger effect = lower value; actives 1.1% (n = 310,000); B-score at 10 µM;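 active = fluorescence ratio B-score at most minus 3 library SDs, with starting brightness B-score within 2 library SDs, cut at about -5.5 in these data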
# Target sequence (O88943 whole entry, looked up): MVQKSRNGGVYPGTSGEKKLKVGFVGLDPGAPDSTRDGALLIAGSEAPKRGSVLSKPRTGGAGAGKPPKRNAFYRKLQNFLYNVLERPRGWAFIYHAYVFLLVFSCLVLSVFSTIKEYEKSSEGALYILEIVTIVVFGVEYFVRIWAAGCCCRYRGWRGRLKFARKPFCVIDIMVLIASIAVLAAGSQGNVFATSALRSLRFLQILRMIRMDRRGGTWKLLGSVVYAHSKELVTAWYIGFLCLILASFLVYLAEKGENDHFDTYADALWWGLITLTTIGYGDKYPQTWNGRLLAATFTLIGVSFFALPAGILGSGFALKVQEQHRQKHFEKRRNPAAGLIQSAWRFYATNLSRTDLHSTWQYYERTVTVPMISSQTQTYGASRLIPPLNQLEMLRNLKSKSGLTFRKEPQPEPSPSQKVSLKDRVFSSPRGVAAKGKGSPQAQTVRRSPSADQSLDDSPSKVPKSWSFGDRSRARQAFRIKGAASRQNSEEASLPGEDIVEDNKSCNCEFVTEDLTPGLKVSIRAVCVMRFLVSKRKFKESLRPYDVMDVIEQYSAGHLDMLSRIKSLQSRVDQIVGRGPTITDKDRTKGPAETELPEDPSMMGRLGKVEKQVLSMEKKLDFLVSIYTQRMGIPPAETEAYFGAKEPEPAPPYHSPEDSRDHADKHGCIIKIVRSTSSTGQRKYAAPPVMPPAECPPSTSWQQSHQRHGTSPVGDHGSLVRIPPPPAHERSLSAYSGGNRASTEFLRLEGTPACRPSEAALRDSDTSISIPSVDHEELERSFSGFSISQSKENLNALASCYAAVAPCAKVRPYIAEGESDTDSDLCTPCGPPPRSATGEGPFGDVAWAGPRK
# KCNQ2 pot: potentiators of rat KCNQ2 potassium channel; Potassium voltage-gated channel subfamily KQT member 2 (Rattus norvegicus), O88943; CHO-K1 KCNQ2, FluxOR thallium flux fluorescence; stronger effect = higher value; B-score at 10 µM; actives 0.54% (n = 310,000); AID 2239, 2010;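 active = fluorescence ratio B-score at least 3 SD of library B-scores, with initial fluorescence B-score within 3 of them, cut at about 5.3 in these data; same plate scores as AID 2156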;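 also: B-score of peak minus minimum over baseline fluorescence ratio after K+ and Tl+ stimulus; positive B-score means potentiation of KCNQ2 with more thallium influx and brighter signal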
# Numbers without * were called inactive; i = inactive; . = no result shown. A selection: hits, their analogues and other compounds. The true share with any hit is near 1.6%.
SMILES,KCNQ2 block,KCNQ2 pot
Cc1ccc(-c2csc(NC(=O)CCNC(=O)c3ccco3)n2)cc1,i,.
COc1ccc(-n2c(SCc3ccc([N+](=O)[O-])cc3)nnc2-c2ccc(C)cc2)cc1,i,.
COc1ccccc1NC(=O)CN1CCN(CC(=O)Nc2ccc(F)cc2F)CC1,i,.
Cc1ccc(-c2cc(-c3ccc(Cl)cc3)c(C#N)c(N)n2)o1,-6.79*,-6.79
O=C(c1c(F)cccc1F)N(C1CCCCC1)C1CCCCC1,i,.
CCNC(=S)NNc1nc(N2CCCCC2)nc(N2CCOCC2)n1,i,.
COc1ccc(OCCSc2nnc(CC(=O)Nc3cccc(Cl)c3Cl)n2C)cc1,-8.14*,-8.14
COC(=O)CSc1nnc(CNc2ccc(Cl)cc2)n1-c1ccccc1,-5.75*,-5.75
COc1cc(NC(=S)NCCc2ccccc2)c(OC)cc1NC(=O)C(C)C,-5.84*,-5.84
O=C(Cc1cccs1)NC(c1ccccc1)c1ccccc1,i,.
COc1ccc(CCNc2cc(C)nc3c(-c4ccccc4)cnn23)cc1OC,i,.
Cc1nn(C)cc1S(=O)(=O)NC1CCCC1,i,0.88
CC(NC(=O)c1ccc(F)cc1)C1CC2CCC1C2 (centres undefined),i,.
c1cc2ccc3ccc(CN4CCOCC4)c4ccc(c1)c2c34,i,0.02
CCOc1ccc(C(=O)NC(Cc2ccccc2)C(=O)OC)cc1 (centres undefined),i,.
Cc1ccc(S(=O)(=O)Oc2ccccc2/C=N/NC(=O)c2c(Cl)cnn2C)cc1,-6.05*,-6.05
CC(C)(C)NC(=O)CSc1nnc(-c2ccccn2)n1Cc1ccccc1,i,8.14*
CCOc1ccc(NC(=O)C/C(C)=N/NC(=O)COc2ccc(Br)cc2C)cc1,i,.
CCn1cc(C2=NC(CC(C)C)CO2)c2ccccc21 (centres undefined),i,.
O=C(COc1ccc(Cl)cc1)Nc1ccc2c(c1)C(=O)NC2=O,i,.
O=C(CSc1nnc(-c2ccncc2)n1Cc1ccccc1)NC1CCCc2ccccc21 (centres undefined),-5.75*,-5.75
O=C(CCN1C(=O)S/C(=C/c2ccccc2)C1=O)Nc1ccc(O)c(C(=O)O)c1,i,.
O=S(=O)(c1ccc2oc(=S)[nH]c2c1)N1CCCCC1,i,.
CN(C(=O)c1cc2c(=O)n3ccccc3nc2n1C)C1CCCCC1,i,1.13
Cc1ccc2c(c1)C1CN(C)CCC1N2CC(=O)N(C)c1ccccc1 (centres undefined),i,5.57*
SMILES,KCNQ2 block,KCNQ2 pot
COc1ccccc1-c1cnn2c(NCCc3ccccc3)cc(C)nc12,-7.13*,-7.13
N/C(=N\OC(=O)CC1CCCCC1)c1cccc([N+](=O)[O-])c1,i,10.4*
CN(C(=O)COC(=O)C(C)(C)Oc1ccc(Cl)cc1)c1c(N)n(Cc2ccccc2)c(=O)[nH]c1=O,i,.
CCN1CCN(C(=O)CS(=O)Cc2nc(-c3cccc(C)c3)oc2C)CC1 (centres undefined),i,.
COc1ccc(N/N=C(\C=N\O)C(=O)c2ccc(OC)cc2)cc1,i,.
CCOC(=O)C1=C(N)Oc2ccc3ccccc3c2C1c1ccc(O)cc1 (centres undefined),-6.53*,-6.53
CCOc1ccccc1NC(=O)c1ccccc1-c1ccccc1,-5.58*,-5.58
COc1cc(C(=O)NNC(=S)Nc2ccc(S(N)(=O)=O)cc2)cc(OC)c1OC,-6.09*,-6.09
CC1CCN(c2ccccc2NC(=S)NC(=O)c2cccs2)CC1,i,.
CCC1CCC/C1=N\NC(=O)c1ccccc1C (centres undefined),i,0.62
CCOC(=O)c1ccccc1NC(=O)C1CCN(c2ncnc3sc(C)c(C)c23)CC1,-5.97*,-5.97
N/C(=N\OC(=O)CCC1CCCCC1)c1ccc([N+](=O)[O-])cc1,i,0.03
O=C(CSc1nnc(-c2ccc(F)cc2)o1)N1CCCC1,i,.
CCCC(=O)OC(C(=O)Nc1cc(C(F)(F)F)ccc1Cl)c1ccccc1 (centres undefined),-5.59*,-5.59
CCCn1c(C)cc(C(=O)CSc2nc3ccccc3c(=O)n2Cc2ccco2)c1C,-6*,-6
Cc1ccc(O)c(C(CC(=O)NC(C)C)c2ccccc2)c1 (centres undefined),i,0.44
C=CCNCCOc1c(C)cc(C)cc1Cl,i,1.72
O=C(CSc1n[nH]c(-c2ccncc2)n1)Nc1ccccc1Cl,i,.
Cc1cccc(N2CCN(C(=O)c3cn(C)c(=O)c4c3c3ccccc3n4C)CC2)c1C,i,.
C=CCN1C(=O)c2ccc(C(=O)N(C)CC(=O)Nc3cccc(F)c3)cc2C1=O,i,.
Cc1oc2c(cc(NS(=O)(=O)c3ccc(C(C)C)cc3)c3ccccc32)c1C(=O)O,-5.83*,-5.83
Cc1ccc(-n2cc(C(=O)c3cc(Cl)ccc3O)cc(C#N)c2=O)cc1,i,.
CCn1c(CNC(=O)c2ccco2)nnc1SCC(=O)Nc1ccccc1Cl,i,0.58
COc1ccc(N=C2S/C(=C\c3ccc(C)o3)C(=O)N2CC(C)C)cc1,-6.09*,-6.09
CC1=NN(C(=O)COc2ccccc2)C(O)(c2ccccc2)C1 (centres undefined),i,0.2
SMILES,KCNQ2 block,KCNQ2 pot
CCc1ccc2[nH]c3nc(N/N=C/c4ccc(O)cc4O)nnc3c2c1,i,0.7
O=C(CCCc1ccccc1)Nc1ccnn1C1CCN(Cc2ccccn2)CC1,i,6.43*
CS(=O)(=O)c1ccccc1C(=O)Nc1cccc(-c2nc3ccccc3o2)c1,i,0.35
COc1ccccc1C(=O)NNC(=O)CCC(=O)NCc1ccccc1,i,.
CC(=O)c1nnn(-c2nc(N)nc(N(c3ccccc3)c3ccccc3)n2)c1C,i,0.29
CC1(C)CC(N2CCCC2)=CC(=[N+]2CCCCCC2)C1,i,1.24
CCCN1C(=O)/C(=C/c2ccc(C)s2)SC1=Nc1ccc(OC)cc1,-6.17*,-6.17
O=C(NCc1ccccc1)C12CC3CC(CC(Br)(C3)C1)C2,i,.
Cc1ccc(OCC(=O)OCC(=O)c2ccccc2)cc1C,i,1.25
COCCNc1c(-c2ccc(OC)cc2)nc2ccc(Cl)cn12,i,.
CC(=O)Nc1cccc(NC(=O)CSc2nnc3ccc(-c4ccncc4)nn23)c1,i,.
N#Cc1ccccc1S(=O)(=O)N1CCN(CC(O)COc2ccccc2F)CC1 (centres undefined),i,1.67
COc1ccc(C)cc1N(C(=O)c1ccco1)C(C(=O)NC1CCCC1)c1ccc(N2CCOCC2)cc1 (centres undefined),i,.
Cc1ccccc1OCc1nc2ccccc2c(=O)n1/N=C/c1cccc([N+](=O)[O-])c1,-6.19*,-6.19
COC(=O)C(NC(=O)c1ccccc1)(Nc1cc(C)cc(C)n1)C(F)(F)F (centres undefined),i,.

# Compound activity (PubChem)
